# Bioassay records as filed in PubChem BioAssay.
# Casp6 inh – caspase-6 (human) enzyme inhibition | P55212 | purified caspase-6, Z-VEID-R110 cleavage fluorescence | 350,000 compounds, 0.53% hits | AID 686996 | inhibition, % at 12.5 µM;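 active means mean inhibition across replicates at least about 35%, with every replicate also reaching that limit, limit read from the data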;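 further: 0% = median of neutral control wells and 100% = no fluorescence left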
# NSD2 HMT inh – blocks human histone methyltransferase NSD2; O96028; NSD2 peptide methylation, AlphaScreen, 120 min; inhibition, % at 12.5 µM; 310,000 compounds, 0.54% hits; in the data active means inhibition above about 50%
# Target sequence (O96028 whole entry, looked up): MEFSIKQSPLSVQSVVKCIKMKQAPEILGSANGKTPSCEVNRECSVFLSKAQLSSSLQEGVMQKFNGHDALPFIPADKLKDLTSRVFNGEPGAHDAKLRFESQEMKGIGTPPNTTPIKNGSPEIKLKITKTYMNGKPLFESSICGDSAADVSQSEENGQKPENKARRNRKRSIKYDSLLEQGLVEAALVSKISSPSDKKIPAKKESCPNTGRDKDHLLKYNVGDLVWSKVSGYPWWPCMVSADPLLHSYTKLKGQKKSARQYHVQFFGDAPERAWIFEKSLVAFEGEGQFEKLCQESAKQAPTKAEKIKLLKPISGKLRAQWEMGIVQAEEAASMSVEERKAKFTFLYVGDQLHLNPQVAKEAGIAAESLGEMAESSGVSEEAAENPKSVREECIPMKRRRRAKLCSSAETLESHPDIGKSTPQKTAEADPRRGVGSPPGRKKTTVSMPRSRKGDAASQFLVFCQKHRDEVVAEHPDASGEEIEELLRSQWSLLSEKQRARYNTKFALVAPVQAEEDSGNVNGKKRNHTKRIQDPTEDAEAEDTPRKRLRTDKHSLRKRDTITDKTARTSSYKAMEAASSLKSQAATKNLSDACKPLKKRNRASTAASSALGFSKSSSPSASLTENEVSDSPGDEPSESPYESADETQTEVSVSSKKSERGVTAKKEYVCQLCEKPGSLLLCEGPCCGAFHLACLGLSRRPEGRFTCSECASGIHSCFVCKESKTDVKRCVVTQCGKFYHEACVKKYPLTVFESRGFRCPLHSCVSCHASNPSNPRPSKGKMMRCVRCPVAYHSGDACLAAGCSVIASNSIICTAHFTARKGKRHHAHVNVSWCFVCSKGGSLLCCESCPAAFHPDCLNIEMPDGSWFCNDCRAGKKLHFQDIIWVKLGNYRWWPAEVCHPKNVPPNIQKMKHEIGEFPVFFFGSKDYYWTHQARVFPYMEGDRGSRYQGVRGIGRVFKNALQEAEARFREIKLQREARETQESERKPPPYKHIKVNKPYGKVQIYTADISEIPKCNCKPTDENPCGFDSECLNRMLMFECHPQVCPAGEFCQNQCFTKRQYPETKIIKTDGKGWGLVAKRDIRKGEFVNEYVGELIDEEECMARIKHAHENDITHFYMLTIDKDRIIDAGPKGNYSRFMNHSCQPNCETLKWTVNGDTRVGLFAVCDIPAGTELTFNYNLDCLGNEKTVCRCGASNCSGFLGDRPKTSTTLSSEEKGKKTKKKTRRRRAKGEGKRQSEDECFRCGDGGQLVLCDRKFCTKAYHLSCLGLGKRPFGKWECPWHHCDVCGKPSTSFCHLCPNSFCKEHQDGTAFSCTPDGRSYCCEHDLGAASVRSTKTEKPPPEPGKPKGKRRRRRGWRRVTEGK
# Ecoli rRNA inh – inhibitors of bacterial rRNA selective over humanized ribosomes | 350,000 compounds, 1.6% hits | GFP signal change (wild-type ribosome), % (concentration not given with the values) | E. coli WT GFP vs humanized-ribosome RFP mutants, fluorescence, 24 h; active compounds read low; DMSO median 0, no signal -100;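 active means significant combined selectivity score with lowered wild-type GFP, culture density cut under 30%, mutant RFP and density less affected; inactive means any of these conditions unmet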
# RAD52 inh – RAD52 (human) annealing inhibition. P43351. recombinant RAD52 DNA annealing, FRET fluorescence. inhibition, % at 18.7 µM. 360,000 compounds, 0.46% hits. AID 651710;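 active means every replicate showing at least 50% inhibition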
# AF4-AF9 inh – MLL-AF4/AF9 protein interaction inhibition; P42568; inhibition, % at 10 µM; AlphaScreen, biotin-AF4 peptide binding to FLAG-AF9; AID 651704; 350,000 compounds, 0.47% hits;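 active means every replicate reaching a set inhibition limit, whatever the replicate mean, cut at about 25% in these data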;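 further: 0% = plate neutral control median and 100% = total signal loss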
# Active calls of the source: *; x = no result given; ! = not confirmed by another sample. Rows were chosen to be rich in hits. Some 2.5% of all compounds tested hit in one or more screens of this group.
SMILES,Casp6 inh,NSD2 HMT inh,Ecoli rRNA inh,RAD52 inh,AF4-AF9 inh
c1ccc(CSc2ncnc3c2oc2ccccc23)cc1,x,-3.4,x,x,x
O=C(NC1CCC1)[C@@H]1[C@@H](CO)[C@@H]2Cn3c(ccc(-c4ccccc4F)c3=O)[C@@H]2N1Cc1ccncc1,-1.5,x,-2.6,85.2*,0.8
COc1ccc(-c2c(C)nn3c(-c4ccccc4)cc(C)nc23)cc1,-1.0,x,-4.2,-15.4,26.6*
CC(=O)c1ccc(NC(=O)C2=CC(c3cccs3)=NS(=O)(=O)N2C)cc1,6.6,19.4,-21.1*,-6.9,8.7
CN(C)/C=C1\C(=O)N(c2ccc(Cl)cc2)CS1(=O)=O,x,-1.5,x,x,x
Cc1cc(N=Nc2ccc(C)c(N=Nc3cc(C)c(N)cc3N)c2)c(N)cc1N,-22.0,12.6,-5.9,79.8*,63.0*
COc1ccc(S(=O)(=O)Nc2ccc3c(c2)C(=O)N([C@H](C)CO)C[C@H](C)[C@H](CN(C)C)OCCCC[C@H](C)O3)cc1,-2.9,x,2.0,-16.6,-6.1
COc1ccc([C@H]2CC(=O)C=C(/C=C/c3ccccc3)C2)cc1OC,0.0,x,-17.2,-14.9,29.5*
CN(C)CC#Cc1ccc([C@H]2[C@@H](CO)N3CCCCN(C(=O)C4CCC4)C[C@@H]23)cc1,x,x,2.8,x,x
Cc1ccc(S(=O)(=O)Nc2ccc3cn[nH]c3c2)cc1,0.8,-2.2,-12.2,-15.1,0.0
Nc1ccccc1SC(CC(=O)c1ccccc1)c1cccc([N+](=O)[O-])c1 (centres undefined),-0.6,-0.4,-24.2*,-9.2,2.7
CCN(C(=O)COC(=O)CNC(=O)c1ccc(C)cc1)c1c(N)n(Cc2ccccc2)c(=O)[nH]c1=O,3.8,122.3*,9.1,-8.0,-0.8
CCc1nc2ccc(C(=O)Nc3cc(-c4ccccc4)ccc3OC)cn2c1N(C)CCC(C)C,-1.7,-1.0,3.5,-98.1,0.7
Cc1ccc2nc(-c3ccc(NC(=O)COCC(=O)O)cc3)sc2c1,7.1,-1.7,-35.2*,-15.6,-1.7
COc1cccc(C(=O)N2CCN(Cc3ccc(OC)cc3OC)CC2)c1,41.5*,-1.3,1.8,-19.2,-1.1
COc1ccc(OC)c2c1C(=O)C(Cl)=C(Cl)C2=O,8.8,-0.7,-4.3,-10.3,-8.0
CCn1nnc(NC(=S)NC(=O)c2ccc(-c3cccc(Cl)c3)o2)n1,3.7,5.5,-21.4*,-12.4,-0.6
COc1ccc(OCC(=O)N/N=C2\CCCCc3ccccc32)cc1,3.6,2.5,-28.9*,-13.2,2.7
C[C@H]1CN([C@@H](C)CO)C(=O)c2c(c3ccccc3n2C)-c2ccccc2CO[C@H]1CN(C)C(=O)CCN(C)C,-1.1,x,0.1,50.6*,5.6
O=C(NC[C@H]1CC[C@H]2[C@H](CN2Cc2cccc(Cl)c2)O1)C1CCC1,0.6,x,x,66.9*,-3.2
O=C1NCCOCn2nncc2CC[C@@H]1Cc1ccccc1,x,x,0.3,x,x
CN1CCN(C(=O)C[C@@H]2CC[C@@H]3[C@H](COC[C@H](O)CN3C(=O)Nc3ccc(Cl)cc3)O2)CC1,-3.2,x,-17.6*,-8.2,-7.8
CNC[C@@H]1OCCCC[C@@H](C)Oc2ccc(NC(=O)c3ccccc3)cc2C(=O)N([C@H](C)CO)C[C@H]1C,2.0,x,2.6,-158.6,-0.5
CCCNC(=O)[C@H]1[C@H](CO)[C@H]2Cn3c(ccc(-c4cccc(OC)c4)c3=O)[C@H]2N1Cc1nccs1,-0.7,x,-4.6,-8.3,4.5
COc1ccccc1-c1coc2c(CN3CCC(C)CC3)c(O)ccc2c1=O,0.6,-1.6,5.5,-7.9,3.3
SMILES,Casp6 inh,NSD2 HMT inh,Ecoli rRNA inh,RAD52 inh,AF4-AF9 inh
CCOc1ccc(/C(O)=C2/C(=O)C(=O)N(c3ncccn3)C2c2ccc(Cl)cc2)cc1 (centres undefined),5.9,2.9,-31.6*,-18.4,x
CC(=O)N1[C@H](CO)[C@@H](c2ccccc2)C12CN(C(=O)c1ccccn1)C2,3.2,x,1.4,-9.9,-13.8
COc1ccc2c3c(n(C)c2c1)[C@@H](CO)N(CC1CC1)CC31CCN(C(=O)CN(C)C)CC1,-45.3,x,3.3,72.6*,22.3
C=CCn1c(O)c(C=Nc2ccccc2)sc1=S,1.5,-0.9,-22.0*,-12.6,1.3
CCCCCOc1ccc(Br)cc1CSC(=N)N,8.3,-3.6,-61.5,47.7,14.9
CCOC(=O)N1CCC(NC2CCCCCCC2)CC1,x,2.9,x,x,x
C[C@H](CO)N1C[C@H](C)[C@H](CN(C)C(=O)Nc2ccccc2)Oc2ncc(C#Cc3ccc(C(F)(F)F)cc3)cc2C1=O,0.7,x,x,1.7,2.1
Cc1cccc(-c2ccc3c(c2)[C@@H]2C[C@H]4[C@@H](CN2CC3)[C@H](C)ON4C)c1,-11.7,x,-9.8,17.6,x
COc1ccc2c3c([nH]c2c1)[C@@H](CO)N(C(=O)CN1CCOCC1)CC31CCN(C(C)=O)CC1,x,x,6.3,x,-1.1
COc1ccc(-c2ccc(C3[C@H]4CNC[C@@H]3N4C(=O)Nc3ccc(C(F)(F)F)cc3)cc2)cc1 (some centres undefined),1.3,x,-58.6,65.9*!,-0.2
CCN(CC)S(=O)(=O)c1cc(NS(=O)(=O)c2c(Cl)cccc2Cl)ccc1C,-9.3,-0.7,8.2,-45.0,-1.8
COc1ccc(N2CCN(CCCNC(=O)c3cc4sccc4n3C)CC2)cc1,-8.1,10.7,-14.1,-18.5,28.5*
O=C(CN1CCN(c2ccc(O)cc2)CC1)Nc1cc(S(=O)(=O)N2CCCC2)ccc1Cl,2.1,6.1,-21.1*,-9.5,7.9
COc1ccc2c3c([nH]c2c1)[C@H](CO)N(C(=O)Nc1c(C)noc1C)CC31CCN(CC2CCCCC2)CC1,x,x,1.8,x,11.5
CC(NCCC1(Cc2ccccc2Cl)CCOC(C)(C)C1)c1cccs1 (centres undefined),-2.1,-3.7,-38.8*,-14.6,3.9
Oc1ccc(N2CCN(c3ccnc4cc(Cl)ccc34)CC2)cc1,0.9,1.4,-37.5*,-7.7,4.3
O=C(C1CCCN(c2ncnc3c2nc2n3CCCCC2)C1)N1CCN(c2cccc(Cl)c2)CC1 (centres undefined),3.1,0.7,-30.6,-6.7,5.0
O=C(c1ccc(F)cc1)N1CC(=O)N2[C@@H](CO)[C@@H](c3ccc(-c4cccnc4)cc3)[C@@H]2C1,4.1,x,-1.0,6.7,-1.0
O=C(O)c1ccccc1N/N=C/c1cc(Br)cc(Br)c1O,1.7,4.8,-8.8,-17.7,30.1*
CC(=O)Nc1sc(N/N=C/c2ccc(N(C)C)cc2)nc1-c1ccc(C)cc1,-4.3,0.4,-33.0*,-24.4,-1.4
COc1ccc(S(=O)(=O)N2CCCCN3[C@H](CO)[C@@H](c4ccc(C#CCC(C)C)cc4)[C@H]3C2)cc1,x,x,-29.3,x,x
